# Values without a mark were called inactive.
# Test system: Ditylenchus dipsaci
# Assay: proportion of mobile D. dipsaci (mixed stage) relative to DMSO control (fraction of DMSO control); higher = more viable, less nematicidal, active = 0.86 or less; extreme values may be limits of the assay
# Conditions: 60 µM; 5 days; temperature: 20 °C
# Outline: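 Mobility values are relative to DMSO controls and are averages of two biological replicates. For each well of a 96-well plate, about 20 D. dipsaci worms, grown on pea plants in Gamborg B-5 agar and funnel-extracted into water, were dispensed in distilled water. Plates received pinned compound at 60 µM final with 0.6% v/v DMSO and were sealed and shaken at 200 rpm for 5 days at 20 °C before 2 µL 1 M NaOH was added and mobile worms were scored by microscope.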
row,SMILES,proportion of mobile D. dipsaci
1,CC[C@H](C)[C@H]1O[C@]2(C=C[C@@H]1C)C[C@@H]1C[C@@H](C/C=C(\C)[C@@H](O[C@H]3C[C@H](OC)[C@@H](O[C@H]4C[C@H](OC)[C@@H](O)[C@H](C)O4)[C@H](C)O3)[C@@H](C)/C=C/C=C3\CO[C@@H]4[C@H](O)C(C)=C[C@@H](C(=O)O1)[C@]34O)O2.CO[C@H]1C[C@H](O[C@H]2[C@H](C)O[C@@H](O[C@@H]3/C(C)=C/C[C@@H]4C[C@@H](C[C@]5(C=C[C@H](C)[C@@H](C(C)C)O5)O4)OC(=O)[C@@H]4C=C(C)[C@@H](O)[C@H]5OC/C(=C\C=C\[C@@H]3C)[C@]54O)C[C@@H]2OC)O[C@@H](C)[C@@H]1O [abamectin],0.727 (active)
2,CC(C)NC(=O)N1CC(=O)N(c2cc(Cl)cc(Cl)c2)C1=O [iprodione],1
3,O=C(NCCc1ncc(C(F)(F)F)cc1Cl)c1ccccc1C(F)(F)F [fluopyram],0 (active)
4,CNC(=O)O/N=C(\SC)C(=O)N(C)C [oxamyl],1
